Experimental data: the supplement of paper PMC7380943
Structures can show the parent of a compound that is named as a salt. ± gives the standard deviation of the averaged measurements.

Tests used:
[1] = test system: CLZ3 (HCA2 human fibroblast dual HR-NHEJ reporter); test: NHEJ repair efficiency (GFP+ cells) relative to control (log10 fold); higher = more non-homologous end joining; settings: 5 µM; doxycycline 0.5 ug/mL
[2] = test system: CLZ3 (HCA2 human fibroblast dual HR-NHEJ reporter); test: HR repair efficiency (tdTomato+ cells) relative to control (log10 fold); higher = more homologous recombination; settings: 5 µM; doxycycline 0.5 ug/mL
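Wherever HR repair efficiency (tdTomato+ cells) relative to control is given: compound given one day before doxycycline, which switches on I-SceI endonuclease expression to create double-strand breaks within the integrated reporter.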
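Wherever NHEJ repair efficiency (GFP+ cells) relative to control is given: compound given one day ahead of doxycycline, which switches on I-SceI endonuclease to cut the chromosomally integrated reporter and create DSBs.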

C=C[C@@H]1CNC(=S)O1 [Epigoitrin]
NHEJ repair efficiency (log10) [1]: 0.17 | HR repair efficiency (log10) [2]: 0.212

C=C1CCC[C@]2(C)C=C3OC(=O)C(C)=C3C[C@@H]12 [Atractylenolide I]
NHEJ repair efficiency (log10) [1]: 0.0524 | HR repair efficiency (log10) [2]: 0.0435

C=C1C[C@@]2(O)O[C@@]3(C[C@H]2C(C)C)[C@@H](C)CC[C@@H]13 [Curcumol]
NHEJ repair efficiency (log10) [1]: -0.0784 | HR repair efficiency (log10) [2]: 0.163

C=C1[C@H]2CC[C@]3([C@@H]1O)[C@H]1C[C@@H]4C5(C)CCCC4([C@@H]1N(CC)C5)[C@@H]3[C@H]2O [Denudatine]
NHEJ repair efficiency (log10) [1]: -0.089 | HR repair efficiency (log10) [2]: 0.0616

CC(C)(O)CC[C@@H](O)C(C)(O)[C@H]1CC[C@@]2(O)C3=CC(=O)[C@@H]4C[C@@H](O)[C@@H](O)C[C@]4(C)[C@H]3CC[C@]12C (stereo partly drawn) [Β-Hydroxyecdysone]
NHEJ repair efficiency (log10) [1]: -0.034 | HR repair efficiency (log10) [2]: 0.056

C[N+]1(C)CCCC1C(=O)O (stereo not given) [Stachydrine Hydrochloride]
NHEJ repair efficiency (log10) [1]: -0.0485 | HR repair efficiency (log10) [2]: 0.12

COc1ccc(-c2oc3c(CC=C(C)C)c(O[C@@H]4O[C@H](CO)[C@@H](O)[C@H](O)[C@H]4O)cc(O)c3c(=O)c2O[C@@H]2O[C@@H](C)[C@H](O)[C@@H](O)[C@H]2O[C@@H]2O[C@@H](C)[C@H](O)[C@@H](O)[C@H]2O)cc1 [Epimedin C]
NHEJ repair efficiency (log10) [1]: -0.0776 | HR repair efficiency (log10) [2]: -0.0883

COc1ccc(C[C@H]2COC(=O)[C@@H]2Cc2ccc(O[C@@H]3O[C@H](CO)[C@@H](O)[C@H](O)[C@H]3O)c(OC)c2)cc1OC [Arctiin]
NHEJ repair efficiency (log10) [1]: -0.18724 ± 8.6e-05 | HR repair efficiency (log10) [2]: -0.203 ± 0.1

c1ccc2c(c1)OC1c3ccccc3OCC21 (stereo not given) [Pterocarpan]
NHEJ repair efficiency (log10) [1]: 0.112 | HR repair efficiency (log10) [2]: -0.0555

O=c1ccc2ccccc2o1 [Coumarin]
NHEJ repair efficiency (log10) [1]: -0.104 | HR repair efficiency (log10) [2]: 0.0819
